Results filed as inconclusive are left out. Unmarked numbers belong to inactive results. The source made the active and inactive calls. Calls follow the shape of the full dose curve; tested in HEK293 reporter line.
% is scaled to controls: 0 for no effect and ±100 for the full control effect; potency is read from the fitted curve at half-maximal effect.

One experiment in a line: qHTS for Inhibitors of the Functional Ribonucleoprotein Complex (vRNP) of Lassa (LASV) Arenavirus: LASV Primary Screen - GLuc reporter signal (AID 1347082). Also: nearly all actives have a fitted effect of over 60% in size. The conditions noted are these: LASV minigenome vRNP, Gaussia luciferase reporter; series mostly up to 57.5 µM; activity change, negative = inhibition: at the top concentration. (In general: Quantitative high-throughput screening tests each substance at several concentrations.)
With `Cc1cc(O)c2c(c1O)C(=O)C(O)=C(O)C2=O`, the “activity change, negative = inhibition” value is -18.4%.
Same read-out and setting: then `CC1=CCC[C@H]2[C@H](C1)C(=O)C[C@@H](C)[C@]2(C)CC/C(=C/CO)CO`, with -6.17%.
For `COC1=CC(=O)[C@@]2([C@@H]1O)[C@@H](Cl)C[C@]13C(OC)=C(OC)C(=O)C[C@]21CCN3C`, the “activity change, negative = inhibition” value was -6.43%.
Consider `CCN(CC)CCNC(=O)c1c(C)[nH]c(C=C2C(=O)Nc3ccc(F)cc32)c1C`, for which the Potency was 44.4 µM (active).
Consider `CCCCOC(=O)C(=O)OCCCC`, for which the “activity change, negative = inhibition” value was 2.68% [at 115 µM].
On to `CC1=C(O)C(=O)[C@@H]2O[C@@H]2C1=O`, for which the “activity change, negative = inhibition” value was -2.67% [at 115 µM].
Consider `C[C@@H]1OC(=O)[C@H]2C[C@H]3CCCC[C@@H]3[C@@H](/C=C/[C@H]3CCC[C@H](C)N3C)[C@@H]12`, for which the “activity change, negative = inhibition” value is 5.12%.
Take `CN1CCCCC1c1cccnc1` (stereo not drawn): the “activity change, negative = inhibition” value is -4.04%.
In the case of `Cc1ncsc1CCO`, the “activity change, negative = inhibition” value is -33.3% [at 115 µM].
Take `CCCCCCCCCCCCCC/C(C(=O)O)=C(\C)C(=O)O`: the “activity change, negative = inhibition” value is 10.1%.
Regarding `Nc1oc2ccccc2c1C(=O)Cc1ccccc1O[C@@H]1O[C@H](CO)[C@@H](O)[C@H](O)[C@H]1O`, the “activity change, negative = inhibition” value was 2.38%.
In the case of `c1coc(Cn2cccc2)c1`, the “activity change, negative = inhibition” value was -3.64% [at 115 µM].
Same read-out and setting: under `c1cncc(C2CCCN2)c1` (stereo not drawn) stands -3.79%.
As to `CN(C)Cc1c[nH]c2ccccc12`, the “activity change, negative = inhibition” value was 4.59%.
Turning to `CCN1C[C@]2(COC(=O)c3ccccc3N3C(=O)CC(C)C3=O)CC[C@H](OC)[C@@]34C5C[C@@H]6[C@@H](OC)C[C@@](O)(C5[C@H]6OC)[C@](O)([C@@H](OC)C23)[C@@H]14` (stereo partly drawn), the “activity change, negative = inhibition” value was -3.52%.
Regarding `CC(C)(O)[C@H](O)Cc1cc2ccc(=O)oc2cc1O[C@@H]1O[C@H](CO)[C@@H](O)[C@H](O)[C@H]1O`, the “activity change, negative = inhibition” value was -7.35%.
Regarding `CC(=O)OCCC(C)C`, the “activity change, negative = inhibition” value is 5.55%.
Turning to `O=C1O/C(=C\c2ccc(O)cc2)C(O)=C1c1ccc(O)cc1`, the “activity change, negative = inhibition” value was 6.24%.
On to `COc1cc2nc3occc3c(OC)c2cc1OC`, for which the “activity change, negative = inhibition” value was 3.85%.
For `CN(CCCC(=O)c1cccnc1)N=O`, the “activity change, negative = inhibition” value is 0.326%.
For the compound `C[C@@H]1[C@H]2[C@@H](O[C@@H]3O[C@H](CO)[C@@H](O)[C@H](O)[C@H]3O)OC=C(C(=O)O)[C@H]2C[C@@H]1O`, the “activity change, negative = inhibition” value was -12.6%.
`CC(=O)OCC1=C(C(=O)[O-])N2C(=O)[C@@H](NC(=O)CCC[C@@H](N)C(=O)[O-])[C@H]2SC1.[Zn+2]`: the “activity change, negative = inhibition” value is -13.3%.
Still for that read-out and setting: then `O=C(O)c1cccc(Br)c1`, with 4.5%.

Another experiment in a line: qHTS for Inhibitors of the Functional Ribonucleoprotein Complex (vRNP) of Lassa (LASV) Arenavirus: Viability assay - alamar blue signal for LASV Primary Screen (AID 1347083). Also: nearly all actives have a fitted effect of over 80% in size. The conditions noted are these: cell viability, alamar blue fluorescence (LASV minigenome counter-screen); series mostly up to 57.5 µM; activity change, negative = reduced viability: at the top concentration.
`CC(C)CC(=O)O`: the “activity change, negative = reduced viability” value is 9.07%.
`CC(O)[C@H]1CC[C@H]2[C@@H]3CC[C@H]4C[C@@H](O)CC[C@]4(C)[C@H]3C(=O)C[C@]12C` (stereo partly drawn): the “activity change, negative = reduced viability” value was -0.211%.
Consider `C=C1C[C@H](O)[C@@H]2[C@H](OC(=O)[C@H]2C)[C@H]2[C@H](C)[C@@H](O)C[C@@H]12`, for which the “activity change, negative = reduced viability” value was 13%.
As to `COc1ccc2[nH]c3c(c2c1)CCNC3C` (stereo not drawn), the “activity change, negative = reduced viability” value was 0.0108%.
As to `CCCCC(C)/C=C(C)/C=C(\C)C(=O)NC1=CC(O)(/C=C/C=C/C=C/C(=O)NC2=C(O)CCC2=O)C2OC2C1=O` (stereo not drawn), the “activity change, negative = reduced viability” value was 4.54%.
As to `COc1c2c(nc3occc13)C(CC=C(C)C)(OC)C(OC(C)=O)CC2` (stereo not drawn), the “activity change, negative = reduced viability” value was 1.02%.
Still for that read-out and setting: then `O=Cc1cc2ccccc2o1`, with 4.69% [at 115 µM]; and `COc1ccc(CCN)cc1`, with -3.34%.
Turning to `C[N+]1([O-])CCC[C@@H]1c1cccnc1` (stereo partly drawn), the “activity change, negative = reduced viability” value is -1.23%.
On to `CCCCCCCC/C=C/CCCOC(C)=O`, for which the “activity change, negative = reduced viability” value was 11.6% [at 115 µM].
With `CC1(C)CCc2c([nH]c3ccccc3c2=O)O1`, the “activity change, negative = reduced viability” value is 17.5%.
`Cn1cccc1-c1cccnc1`: the “activity change, negative = reduced viability” value was -1.04%.
On to `CC(=O)C1CCC2C3CCC4=CC(=O)C=CC4(C)C3C(=O)CC12C` (stereo not drawn), for which the “activity change, negative = reduced viability” value is 18.8%.
`COc1cc(CCc2cc(NC(=O)c3ccc(N4C[C@@H](C)N[C@@H](C)C4)cc3)n[nH]2)cc(OC)c1`: the Potency is 34.3 µM (active).
On to `C=C(C)[C@@H]1CCC2=CC(=O)C[C@@H](C)[C@]2(C)C1`, for which the “activity change, negative = reduced viability” value was -11.5% [at 115 µM].
As to `C[C@H]1CC[C@@H]2N(C1)C[C@H]1[C@@H]3C[C@H]4[C@@H](CC(=O)[C@H]5C[C@@H](O)CC[C@@]54C)[C@@H]3CC[C@H]1[C@]2(C)O`, the “activity change, negative = reduced viability” value was 13.3%.
Take `COC(=O)CC1[C@@]2(C)C[C@]34OC5(C)OC6(C7CC(=O)OC(c8ccoc8)[C@]7(C)CCC6(O5)[C@]13C)C(OC(C)=O)[C@]4(OC(C)=O)C2OC(C)=O` (stereo partly drawn): the “activity change, negative = reduced viability” value was 12.7%.
For the compound `Cc1cc(O)c2c(c1O)C(=O)C(O)=C(O)C2=O`, the “activity change, negative = reduced viability” value was -3.98%.
As for `CC1=CCC[C@H]2[C@H](C1)C(=O)C[C@@H](C)[C@]2(C)CC/C(=C/CO)CO`, the “activity change, negative = reduced viability” value was 0.309%.
Consider `COC1=CC(=O)[C@@]2([C@@H]1O)[C@@H](Cl)C[C@]13C(OC)=C(OC)C(=O)C[C@]21CCN3C`, for which the “activity change, negative = reduced viability” value was 2.75%.
As for `CCN(CC)CCNC(=O)c1c(C)[nH]c(C=C2C(=O)Nc3ccc(F)cc32)c1C`, the Potency was 7.89 µM (active).
As for `CCCCOC(=O)C(=O)OCCCC`, the “activity change, negative = reduced viability” value is 10.8% [at 115 µM].
For the compound `CC1=C(O)C(=O)[C@@H]2O[C@@H]2C1=O`, the “activity change, negative = reduced viability” value is -2.57% [at 115 µM].
Regarding `C[C@@H]1OC(=O)[C@H]2C[C@H]3CCCC[C@@H]3[C@@H](/C=C/[C@H]3CCC[C@H](C)N3C)[C@@H]12`, the “activity change, negative = reduced viability” value was 32.1%.
As to `CN1CCCCC1c1cccnc1` (stereo not drawn), the “activity change, negative = reduced viability” value was 10.8%.
As to `Cc1ncsc1CCO`, the “activity change, negative = reduced viability” value is -89.3% [at 115 µM].
In the case of `CCCCCCCCCCCCCC/C(C(=O)O)=C(\C)C(=O)O`, the “activity change, negative = reduced viability” value is -0.109%.
For `Nc1oc2ccccc2c1C(=O)Cc1ccccc1O[C@@H]1O[C@H](CO)[C@@H](O)[C@H](O)[C@H]1O`, the “activity change, negative = reduced viability” value was -15.8%.
For `c1coc(Cn2cccc2)c1`, the “activity change, negative = reduced viability” value is 21.3% [at 115 µM].
On to `c1cncc(C2CCCN2)c1` (stereo not drawn), for which the “activity change, negative = reduced viability” value was 8.65%.
On to `CN(C)Cc1c[nH]c2ccccc12`, for which the “activity change, negative = reduced viability” value is 8.3%.
Take `CCN1C[C@]2(COC(=O)c3ccccc3N3C(=O)CC(C)C3=O)CC[C@H](OC)[C@@]34C5C[C@@H]6[C@@H](OC)C[C@@](O)(C5[C@H]6OC)[C@](O)([C@@H](OC)C23)[C@@H]14` (stereo partly drawn): the “activity change, negative = reduced viability” value was 18.2%.
Turning to `CC(C)(O)[C@H](O)Cc1cc2ccc(=O)oc2cc1O[C@@H]1O[C@H](CO)[C@@H](O)[C@H](O)[C@H]1O`, the “activity change, negative = reduced viability” value is 10.4%.
The same measure, in the same setting: under `CC(=O)OCCC(C)C` stands 5.12%; under `O=C1O/C(=C\c2ccc(O)cc2)C(O)=C1c1ccc(O)cc1`, 14.1%; under `COc1cc2nc3occc3c(OC)c2cc1OC`, -28.1%.
`CN(CCCC(=O)c1cccnc1)N=O`: the “activity change, negative = reduced viability” value is 9.08%.
Take `C[C@@H]1[C@H]2[C@@H](O[C@@H]3O[C@H](CO)[C@@H](O)[C@H](O)[C@H]3O)OC=C(C(=O)O)[C@H]2C[C@@H]1O`: the “activity change, negative = reduced viability” value was -11.1%.
For the compound `CC(=O)OCC1=C(C(=O)[O-])N2C(=O)[C@@H](NC(=O)CCC[C@@H](N)C(=O)[O-])[C@H]2SC1.[Zn+2]`, the “activity change, negative = reduced viability” value is -2.98%.
On the same count and under the same terms, under `O=C(O)c1cccc(Br)c1` stands 21.9%.

The record behind these values is PubChem BioAssay (NCATS).
